Bioassay records deposited in PubChem BioAssay by several laboratories.
EBV LMP1 NFkB: EBV LMP1-driven NF-kappaB luciferase reporter inhibitors, primary screen, cell-based, luminescence, single point; inhibition, % at 12.5 µM; actives 0.69% (n = 350,000); LMP1-induced NF-kappaB luciferase reporter cells; in the data active = inhibition above about 41%;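 note: 0% = neutral control wells and 100% = reference inhibitor control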
TWEAK Fn14 block: inhibitors of TWEAK-Fn14 signaling, primary screen, luciferase reporter cells, uHTS. TWEAK-stimulated Fn14 reporter cells, luciferase luminescence, 8 h. inhibition, % at 10 µM. actives 2% (n = 360,000); in the data active = inhibition above about 50%
HIF-2a inh: HIF-2a reporter inhibitors, primary screen, luminescence, 786-0 RCC cells; 786-0 RCC cells HIF-2a reporter, luciferase luminescence, overnight; inhibition, % at 18.8 µM; actives 0.72% (n = 360,000); AID 624352, 2012;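 active = inhibition of the luminescence signal of 40% or more relative to plate controls, in a single-dose primary screen at 18.75 µM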
TRPM1 prom inh: inhibitors of MITF-dependent TRPM1 promoter reporter, primary screen, cell-based, SK-MEL-5, single point, luciferase; actives 0.83% (n = 330,000); SK-MEL-5 TRPM1 promoter luciferase, 24 h; inhibition, % at 12.5 µM; AID 488899, 2010;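 active = mean inhibition across replicates of 60% or more, whatever share of single replicates reaches that level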
Shn3 inh set2: reduction of Shn3 3'UTR firefly luciferase signal, primary screen, Schnurri-3 inhibitor project, cell-based, Clone20 osteoblasts, set 2. Clone20 osteoblast Shn3 3'UTR firefly luciferase, 24 h. inhibition, % at 12.5 µM. actives 0.52% (n = 360,000). AID 588674, 2011;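 active = mean inhibition of at least 75% with every replicate also reaching 75%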;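 note: 0% = median of neutral control wells and 100% = pilot-screen positive control compound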
TROY signal inh: inhibitors of TROY-driven NF-kB signaling, primary screen, Q293 LMP1-TROYcd cells, NF-kB luciferase, uHTS; inhibition, % at 10 µM; Q293 LMP1-TROYcd NF-kB luciferase reporter, 4 h; actives 0.98% (n = 360,000);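 active = compounds whose plate-normalised and pattern-corrected inhibition of the luciferase reporter signal at the single screening dose is 50% or more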
* = called active by the depositor; nt = not tested or not shown. Most compounds without a hit are left out; they make up all but 3.4% or so of the library.

SMILES	EBV LMP1 NFkB	TWEAK Fn14 block	HIF-2a inh	TRPM1 prom inh	Shn3 inh set2	TROY signal inh
COC(=O)c1cc(C)nc2c1C(=O)C(=O)C=C2N1CCOCC1	13.5	103.2*	82.6*	84.0*	98.9*	43.2
COc1ccc(Nc2oc(COc3ccc(C)cc3)nc2C#N)cc1	19.8	69.2*	-4.8	2.7	-2.1	-2.7
CCOC(=O)CC1CCCCN1C(=O)c1cc(COc2cccc3cnccc23)on1 (stereo unspecified)	33.0	62.4*	27.6	27.6	89.3*	44.4
COC(=O)CCCC[C@@H]1SC[C@@H](NC(=O)OC)[C@@H]1NC(=O)OC	53.4*	6.3	14.4	3.8	14.6	-16.2
Cc1cccnc1Oc1ncccc1N	nt	7.7	15.9	nt	3.6	11.3
N#C/C(=C(/O)COC(=O)CCC1CCCCC1)c1nc2ccccc2[nH]1	-7.3	89.2*	-3.9	3.2	1.0	-10.3
COC(=O)CSc1ncnc2c1sc1nc3c(cc12)COC(C)(C)C3	51.3*	12.4	26.5	23.2	-14.1	1.7
O=C(CSc1ncnc2ccccc12)Nc1ccc2c(c1)OCO2	1.9	64.9*	-38.7	-28.3	-0.3	-13.5
COc1ccc(C(=O)Nc2ccc(Cl)c(S(=O)(=O)N3CCOCC3)c2)cc1	18.0	37.9	-18.9	11.5	30.3	40.0
C=CCn1c(=N)c(S(=O)(=O)c2ccc(C)c(C)c2)cc2c(=O)n3ccccc3nc21	3.7	-2.1	6.3	4.5	15.6	-0.3
CN(C(=O)/C=C/c1cnc2ccccc2c1)C1CCCCC1	16.7	52.4*	-70.3	-4.5	-37.7	31.8
C=CC[C@@H](CC(=O)N[C@H](CO)Cc1ccccc1)C(=O)N[C@H](COC(=O)[C@@H](CC=C)Cc1ccc(F)cc1)Cc1c[nH]c2ccccc12	32.2	65.8*	5.6	34.0	32.1	68.5*
CC1CCCCN1CC(=O)NC(c1ccccc1)c1ccccc1 (stereo unspecified)	-6.5	9.0	2.5	-2.3	-11.3	7.5
Cc1cc(C(=O)CN2C(=O)c3ccccc3C2=O)c(C)n1Cc1cccs1	50.4*	83.2*	32.5	5.6	16.0	-2.2
O=C1c2ccccc2OC2(C=Cc3ccccc3O2)N1Cc1ccccc1 (stereo unspecified)	-6.1	76.0*	7.3	13.5	12.8	nt
CC(C)c1ccc(NC2CCCN(C(=O)c3ccc(N4CCOCC4)cc3)C2)cc1 (stereo unspecified)	-2.3	-3.8	14.7	7.9	22.4	6.6
C/C(=N\Nc1ccc(C(F)(F)F)cc1[N+](=O)[O-])C(C)C	66.5*	-14.3	8.7	-3.5	12.6	4.1
Cc1ccc(C2(C)NC(=O)N(CC(=O)NC3CCCCC3)C2=O)cc1 (stereo unspecified)	-1.4	-6.5	-1.7	-4.5	-16.1	-4.3
CCN(CC)S(=O)(=O)c1ccc(N/N=C(\C)c2ccc(OC)cc2O)nc1	32.0	-41.1	6.3	54.6	91.2*	-34.6
CC(C)N(CC(=O)Nc1ccc(Cl)cc1C(F)(F)F)C(=O)CCl	-21.0	63.5*	18.2	9.6	-94.5	-5.4
O=C(NCCC1=CCCCC1)C1CCC(=O)N(Cc2ccc(Cl)cc2)C1 (stereo unspecified)	12.8	-14.0	4.4	-4.2	-12.2	8.6
CC1(C(=O)Nc2ccccc2Br)CCN1C(=O)Cc1ccc(Cl)cc1Cl (stereo unspecified)	nt	1.9	5.3	nt	-4.2	11.7
CC(=O)NC(c1ccc(N(C)C)cc1)c1cc(Cl)c2cccnc2c1O (stereo unspecified)	11.1	34.1	17.1	nt	67.6	23.2
CC1(C)OC2OC3C(CNCCO)OC(c4ccccc4)OC3C2O1 (stereo unspecified)	-7.7	1.9	4.0	-0.8	-53.5	-2.6
Cc1cc(/C=C2/C(=O)NN(c3ccccc3)C2=O)c(C)n1-c1ccc(O)cc1	37.3	88.0*	-1.0	2.4	-4.2	82.7*
O=C(NCc1ccccc1)c1ccc(N2CCC3(CC2)CC(c2ccccc2)=NO3)c([N+](=O)[O-])c1	13.2	2.2	-0.9	3.2	45.8	-3.3
COc1ccc(CN2C(=O)C(CC(=O)NCCc3ccccn3)CC(C(=O)N3CCOCC3)=C2C)cc1 (stereo unspecified)	nt	-17.7	-0.3	nt	-11.3	-8.5
CCOc1ccc(C(=O)N2CCN(Cc3ccccc3)CC2)cc1OCC	6.9	-13.9	14.0	2.8	8.0	-11.5
